Source: PubChem BioAssay AID1159580 (chemical genetic matrix, 2015)
Where “and” joins values, the source holds several entries; their conditions need not be identical. Equal entries are not always repeated. Hit rate of the full screen: of about 5,500 compounds, about 2,000 (36%) were called active. Inconclusive results (about 18%) are left out. Cut-off read from the data, not from the text of the source: active = normalized growth mostly below about 0.91 (no sharp cut-off); inconclusive = no clear call, values can overlap the other calls; inactive = mostly above about 0.92. The list shows a part of the results.

Assay: chemical genetic growth profiling, strain panel (AID 1159580);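 note: tested at 20 µM; growth read once vehicle control cultures reached saturation at 30 °C; 1 = growth at the plate median or of vehicle wells; lower values mean less growth of the strain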
Conditions: S. cerevisiae deletion strains, growth OD

Measured: normalized growth

CC(=O)OC1CCC2C3CCc4cc(O)ccc4C3CCC12C (stereo not given)
inactive: locus YAL021C, strain ccr4, stronger effect = lower value 0.975 | locus YAL026C, strain drs2, stronger effect = lower value 0.96 | locus YAL030W, strain snc1, stronger effect = lower value 0.984 | locus YBR009C, strain hhf1, stronger effect = lower value 0.969 | locus YBR021W, strain FUR4, stronger effect = lower value 0.934 | locus YBR171W, strain sec66, stronger effect = lower value 0.996 | locus YBR229C, strain ROT2, stronger effect = lower value 1.01 | locus YBR231C, strain swc5, stronger effect = lower value 0.966 | locus YBR279W, strain paf1, stronger effect = lower value 0.979 | locus YCL011C, strain gbp2, stronger effect = lower value 0.929 | locus YCL016C, strain dcc1, stronger effect = lower value 0.954 | locus YCL029C, strain bik1, stronger effect = lower value 0.99 | locus YCL061C, strain MRC1, stronger effect = lower value 0.984 | locus YCL069W, strain vba3, stronger effect = lower value 1.02 | locus YCR088W, strain abp1, stronger effect = lower value 0.957 | locus YDL005C, strain med2, stronger effect = lower value 0.973 | locus YDL035C, strain GPR1, stronger effect = lower value 0.973 | locus YDL040C, strain nat1, stronger effect = lower value 1.01 | locus YDL074C, strain BRE1, stronger effect = lower value 0.827 | locus YDL101C, strain DUN1, stronger effect = lower value 0.98 | locus YDL134C, strain PPH21, stronger effect = lower value 0.973 | locus YDL185W, strain tfp1, stronger effect = lower value 1.02 | locus YDL192W, strain arf1, stronger effect = lower value 1.03 | locus YDR001C, strain nth1, stronger effect = lower value 0.999 | locus YDR069C, strain doa4, stronger effect = lower value 0.957 | locus YDR101C, strain arx1, stronger effect = lower value 1 | locus YDR150W, strain NUM1, stronger effect = lower value 1.01 | locus YDR162C, strain NBP2, stronger effect = lower value 1 | locus YDR297W, strain sur2, stronger effect = lower value 0.993 | locus YDR318W, strain mcm21, stronger effect = lower value 1 | locus YDR334W, strain swr1, stronger effect = lower value 1.01 | locus YDR335W, strain msn5, stronger effect = lower value 0.921 | locus YDR388W, stronger effect = lower value 0.997 | locus YDR502C, strain sam2, stronger effect = lower value 0.991 | locus YEL003W, strain gim4, stronger effect = lower value 0.993 | locus YEL037C, strain rad23, stronger effect = lower value 1 | locus YEL061C, strain CIN8 (second series), stronger effect = lower value 0.978 | locus YEL061C, strain CIN8, stronger effect = lower value 0.998 | locus YER015W, strain faa2, stronger effect = lower value 0.981 | locus YER110C, stronger effect = lower value 0.995 | locus YER111C, strain swi4, stronger effect = lower value 0.955 | locus YER155C, strain BEM2 (second series), stronger effect = lower value 0.934 | locus YER167W, strain BCK2, stronger effect = lower value 0.988 | locus YFR010W, strain ubp6, stronger effect = lower value 0.963 | locus YGL078C, strain dbp3, stronger effect = lower value 1.01 | locus YGL086W, strain mad1, stronger effect = lower value 0.979 | locus YGL167C, strain pmr1, stronger effect = lower value 0.999 | locus YGL173C, strain kem1, stronger effect = lower value 0.991 | locus YGL227W, strain vid30, stronger effect = lower value 1.01 | locus YGL240W, strain doc1, stronger effect = lower value 0.968 | locus YGL248W, strain PDE1, stronger effect = lower value 0.954 | locus YGL253W, strain hxk2, stronger effect = lower value 0.96 | locus YGR078C, strain PAC10, stronger effect = lower value 0.899 | locus YGR135W, strain pre9, stronger effect = lower value 1.03 | locus YGR229C, strain SMI1, stronger effect = lower value 0.849 | locus YGR252W, strain gcn5, stronger effect = lower value 0.986 | locus YHR013C, strain ard1, stronger effect = lower value 0.985 | locus YHR027C, strain rpn1, stronger effect = lower value 0.975 | locus YHR030C, strain SLT2, stronger effect = lower value 1.01 and 0.911 | locus YHR079C, strain IRE1 (second series), stronger effect = lower value 1 | locus YHR079C, strain IRE1, stronger effect = lower value 0.938 | locus YHR094C, strain hxt1, stronger effect = lower value 1.02 | locus YHR129C, strain ARP1, stronger effect = lower value 1 | locus YHR142W, strain chs7, stronger effect = lower value 0.903 | locus YHR200W, strain rpn10, stronger effect = lower value 1.02 | locus YIL066C, strain RNR3, stronger effect = lower value 0.962 | locus YIL073C, strain SPO22, stronger effect = lower value 0.957 | locus YIL125W, strain kgd1, stronger effect = lower value 1.01 | locus YIR030C, strain dcg1, stronger effect = lower value 1.02 | locus YJL092W, strain hpr5, stronger effect = lower value 0.986 | locus YJL095W, strain BCK1 (second series), stronger effect = lower value 1 | locus YJL095W, strain BCK1, stronger effect = lower value 0.892 and 0.899 | locus YJL115W, strain asf1, stronger effect = lower value 1.01 | locus YJL129C, strain trk1, stronger effect = lower value 0.92 | locus YJL134W, strain LCB3, stronger effect = lower value 1.01 | locus YJL154C, strain vps35, stronger effect = lower value 0.988 | locus YJL164C, strain tpk1, stronger effect = lower value 0.954 | locus YJL166W, strain qcr8, stronger effect = lower value 0.974 | locus YJL168C, strain set2, stronger effect = lower value 1.01 | locus YJL187C, strain SWE1 (second series), stronger effect = lower value 0.944 | locus YJR043C, strain POL32, stronger effect = lower value 0.938 | locus YJR066W, strain TOR1, stronger effect = lower value 0.905
active: locus YBL061C, strain skt5, stronger effect = lower value 0.893 | locus YBR023C, strain chs3, stronger effect = lower value 0.881 | locus YDR137W, strain rgp1, stronger effect = lower value 0.797 | locus YDR159W, strain sac3, stronger effect = lower value 0.842 | locus YDR195W, strain ref2 0.746 | locus YDR392W, strain spt3, stronger effect = lower value 0.608 | locus YER016W, strain bim1, stronger effect = lower value 0.918 | locus YER155C, strain BEM2, stronger effect = lower value 0.913
